Screens from PubChem BioAssay.
aSyn 5UTR act – Activators via SNCA 5'UTR binding, MLPCN | alpha-synuclein 5'UTR reporter, activators screen | activity score, % (tested at 7.5 µM), hits read low | hit rate 7.1% among 300,000; in the data active = activity score below about -60%
* marks the source's active call; other numbers are inactive results. The list is a sample of the results.

SMILES | aSyn 5UTR act
Cc1nn(C)c(=O)c(N)c1-c1cc(-c2ccc(Cl)c(Cl)c2)n[nH]1 | -71*
O=[N+]([O-])c1cccc(-c2noc(-c3cccs3)n2)c1 | -147*
COc1cc2c(cc1OC)C(c1ccc(Br)cc1)NCC2 (stereo not given) | 63
Cc1ccc(C2NNC(=O)C2NC(=O)c2ccccc2)cc1 (stereo not given) | -111*
COC(=O)c1cccc(CSc2nnc(C)s2)c1 | -82*
Cn1c(=NC(=O)CS(=O)(=O)c2ccccc2)sc2ccccc21 | -76*
CC(=O)Oc1ccc(C(=O)Cc2ccc3ccccc3n2)c(O)c1C | -143*
Cn1c(CNc2ccccc2)nc2ccccc21 | -113*
CC1=NN(C(N)=S)C(=O)C1N=Nc1ccc(F)cc1 (stereo not given) | -89*
CC1CC1C(=O)Nc1nc(-c2ccccc2)cs1 (stereo not given) | -122*
CCCn1c(CNc2ccc(Br)cc2)nc2ccccc21 | -119*
COc1cccc(-c2cc(C(=O)Nc3ccc4c(c3)OCO4)no2)c1 | -66*
O=C(CC(Nc1ccccc1Cl)C(=O)OCC(=O)c1cccs1)c1ccccc1 (stereo not given) | -119*
CCCC(=O)Nc1ccc(C#Cc2ccccc2)cc1 | -68*
Cc1ccc(-n2c(C)nc3oc4ccccc4c(=O)c3c2=O)cc1 | -241*
O=C(Nc1nc2c(F)cc(F)cc2s1)c1ccccn1 | 73
O=C(CNS(=O)(=O)c1cccs1)Nc1ccc2c(c1)OCCO2 | -91*
Cc1ccc(-c2cc(C(=O)Nc3cc(C)ccc3O)no2)cc1 | -183*
COc1cccc(C(=O)Nc2cc3c(cc2C(C)=O)OCCO3)c1 | -72*
C=CCn1c(=O)/c(=C2/Sc3cc(OC)ccc3N2C)s/c1=C1\C(=O)N(CC)C(=S)N1C | -98*
CCS(=O)(=O)N1N=C(c2cccs2)CC1c1cc2cc(C)ccc2nc1Cl (stereo not given) | -67*
O=C(N/N=C\C=C\c1ccc([N+](=O)[O-])o1)c1cccs1 | -63*
CC#CC(=O)N1CCC(CCc2ccccc2)(C(=O)OCC)CC1 | 47
Cc1ccc(NC(=O)c2cccnc2)c([N+](=O)[O-])c1 | -63*
CCCc1cc2c(cc1NC(=O)c1ccc(C(C)(C)C)cc1)OCO2 | -74*
SMILES | aSyn 5UTR act
Nc1ccc(S(=O)(=O)Nc2nccc(/C=C/c3ccc(Cl)cc3Cl)n2)cc1 | -67*
O=C(O)c1ccc(N=Nc2c(O)[nH]c3cc(Cl)ccc23)cc1 | -294*
COc1ccc(-c2cn(Cc3ccc(C(=O)c4ccccc4)cc3)nn2)cc1 | -161*
O=C(c1ccc2oc(CCCc3ccccc3)nc2c1)N1CCCCC1CO (stereo not given) | -87*
NC(N)=NS(=O)(=O)c1ccc(N/C=C/C(=O)c2ccc(Cl)c(Cl)c2)cc1 | -119*
COc1ccc(NC(=S)NC(=O)/C=C/c2cccs2)cc1 | -73*
COC(=O)Cc1c(OC)ccn(CCc2c[nH]c3ccccc23)c1=O | -149*
COC(=O)c1oc2ccccc2c1N | -63*
CCOC(=O)c1ccc(-c2cccc(C(F)(F)F)c2)nc1C | -122*
Cc1ccc2nc(-c3ccsc3)c(NC3CCCC3)n2c1 | -64*
Cc1occc1C(=O)N/N=C/c1ccc(Br)s1 | -149*
O=C1Nc2cc(C(=O)NCCCN3CCCC3)ccc2S/C1=C\c1ccccc1 | -94*
COc1ccc(CNc2cc(C)ccn2)cc1 | -104*
COc1ccccc1C(=O)C1CCCN(C(=O)Nc2ccccc2F)C1 (stereo not given) | -64*
CCCc1cc(=O)n2[nH]c(-c3ccc(C)cc3)cc2n1 | -129*
COc1cc(OC)c2c(c1)O/C(=C\c1ccccc1)C2=O | -154*
COc1ccc(C(=O)/C(=C/O)N=Nc2ccc(F)cc2)cc1 | -64*
C/C(=C\C(=O)c1ccc(Br)cc1)NCc1ccccc1 | -113*
CC1CCC/C(=N\NC(=S)Nc2ccccc2)C1 (stereo not given) | -94*
Cc1ccccc1NCc1nc2ccccc2n1C | -126*
O=C(COC(=O)c1ccccn1)Nc1nc(-c2ccccc2)cs1 | -80*
Oc1cccc(/C=N/N2CCN(c3ccccn3)CC2)c1 | -76*
COc1ccc(-c2cn3c(C)c(C(=O)Nc4cccc(NC(C)=O)c4)sc3n2)cc1 | -100*
c1ccc(-c2noc(C3CCCCC3)n2)nc1 | -82*
O=C(Nc1ccccc1)Nc1ccc(F)cc1F | -115*
SMILES | aSyn 5UTR act
N/C(=N\OC(=O)C1CCCCC1)c1ccc(Br)cc1 | -217*
COCCN1CN=C(Nc2nc3ccccc3o2)NC1 | -83*
O=C(CCl)NCCN1C(=O)S/C(=C\c2cccnc2)C1=O | -99*
O=C(CCc1nc2ccccc2c(=O)[nH]1)Nc1nc(-c2cccs2)cs1 | -89*
Cc1ccc(OCc2cc(C(=O)NC(C)Cc3cccnc3)no2)cc1C (stereo not given) | -82*
O=C(NCc1cccnc1)c1cc(-c2ccco2)on1 | -72*
Cc1nc(N)sc1-c1csc(Nc2ccc(Cl)cn2)n1 | -142*
CCOC(=O)C1(Cc2cccc(Cl)c2)CCCN(C(=O)c2cc(C)on2)C1 (stereo not given) | -72*
COc1ccc(C2=Nn3c(nnc3-c3ccncc3)SC2)cc1OC | 72
Cc1ccc(S(=O)(=O)Cc2ccc(C(=O)N3CCN(c4cccc(C)c4C)CC3)o2)cc1 | 88
C/C(=N\Nc1ccc(F)cc1F)c1ccccc1O | -104*
O=C(Cc1noc2ccccc12)Nc1ccccn1 | -89*
O=C(N/N=C/C1CCCCC1)c1ccccn1 | -116*
CCOC(=O)c1nn(-c2ccc3c(c2)OCO3)cc1O | -144*
